# Test results published in PubChem BioAssay AID651832 (Vanderbilt Specialized Chemistry Center, 2012).
# Experiment: off-target radioligand binding panel, profiling panel, selectivity assay for M5 PAM project, biochemical, Eurofins PanLabs, competition binding (AID 651832)
# Conditions: at 10 µM, stronger effect = higher value
smiles,measurement,setting,value
O=C1C(=O)N(CCOc2ccccc2)c2ccc(OC(F)(F)F)cc21,"inhibition of radioligand binding, muscarinic M1",,22%
same,inhibition,measured here: adenosine A3 binding,57%
same,inhibition,measured here: adrenergic alpha1A binding,71%
same,inhibition,measured here: adrenergic alpha1B binding,66%
same,inhibition,measured here: cannabinoid CB1 binding,72%
same,inhibition,measured here: dopamine D1 binding,73%
same,inhibition,measured here: dopamine D3 binding,59%
same,inhibition,measured here: glucocorticoid receptor binding,88%
same,inhibition,measured here: hERG binding,21%
same,inhibition,measured here: histamine H2 binding,95%
same,inhibition,measured here: mu opioid binding,78%
same,inhibition,measured here: muscarinic M2 binding,-2%
same,inhibition,measured here: norepinephrine transporter binding,77%
